Laboratory results reported in publication PMC4336329 (PLoS ONE, 2015).
The whole screen tested about 310,000 compounds, of which about 14,000 (4.5%) showed an effect of 50% or more. The effect is printed as a negative number. The entries come from a sample that favours strong results as a whole.

Target: human ether-à-go-go-related gene (hERG) potassium channel (human, UniProt Q12809)
Experiment: primary screen, population patch clamp on CHO cells stably expressing hERG; higher = less effect of the substance
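Note: peak tail current of the secondary pulse compared with the same well before compound.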

Chain of human ether-à-go-go-related gene (hERG) potassium channel (Q12809 whole entry, looked up): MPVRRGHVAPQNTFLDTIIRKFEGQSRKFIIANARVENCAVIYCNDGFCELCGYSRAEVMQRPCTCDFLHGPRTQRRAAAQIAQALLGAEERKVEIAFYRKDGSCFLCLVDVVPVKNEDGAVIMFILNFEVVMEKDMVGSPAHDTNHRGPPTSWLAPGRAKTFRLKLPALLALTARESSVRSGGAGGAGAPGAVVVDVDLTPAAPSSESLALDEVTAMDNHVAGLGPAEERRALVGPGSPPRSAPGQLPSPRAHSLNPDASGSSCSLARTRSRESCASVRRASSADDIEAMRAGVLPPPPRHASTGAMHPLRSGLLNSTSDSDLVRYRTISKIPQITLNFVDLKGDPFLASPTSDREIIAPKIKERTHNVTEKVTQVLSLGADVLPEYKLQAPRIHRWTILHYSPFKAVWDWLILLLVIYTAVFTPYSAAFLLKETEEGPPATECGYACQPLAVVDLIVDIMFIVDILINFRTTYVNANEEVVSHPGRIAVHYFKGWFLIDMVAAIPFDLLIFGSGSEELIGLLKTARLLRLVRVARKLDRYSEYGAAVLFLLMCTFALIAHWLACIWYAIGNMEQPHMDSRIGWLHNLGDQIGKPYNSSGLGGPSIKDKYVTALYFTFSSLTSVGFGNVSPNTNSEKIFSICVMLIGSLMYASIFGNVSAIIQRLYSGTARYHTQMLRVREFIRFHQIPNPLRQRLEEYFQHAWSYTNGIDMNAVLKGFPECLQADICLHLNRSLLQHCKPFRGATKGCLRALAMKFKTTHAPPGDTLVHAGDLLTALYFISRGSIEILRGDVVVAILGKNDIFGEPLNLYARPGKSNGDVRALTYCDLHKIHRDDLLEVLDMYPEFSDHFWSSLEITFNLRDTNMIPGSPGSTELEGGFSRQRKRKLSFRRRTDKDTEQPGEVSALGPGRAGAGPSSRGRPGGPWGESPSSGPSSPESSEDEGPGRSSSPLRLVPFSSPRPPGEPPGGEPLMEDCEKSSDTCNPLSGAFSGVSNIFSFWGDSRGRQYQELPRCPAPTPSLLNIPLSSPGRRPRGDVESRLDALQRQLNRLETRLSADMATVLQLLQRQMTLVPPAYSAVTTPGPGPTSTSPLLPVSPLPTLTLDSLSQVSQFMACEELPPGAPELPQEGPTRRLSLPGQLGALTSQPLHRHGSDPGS

SMILES | hERG current change (%, negative = inhibition) at 10uM
CCOCC(=O)Nc1nnc(SCCOC)s1 | -0.419%
CCN(C(=O)COC(=O)CCC(=O)c1cccs1)c1c(N)n(Cc2ccccc2)c(=O)[nH]c1=O | -4.97%
O=C(c1ccc2ccccc2c1)N1CCc2ccccc21 | 3.51%
CCN(CC)CCCN(C(=O)Cn1nnc(-c2ccc(OC)c(OC)c2)n1)C(C(=O)NC(C)(C)C)c1ccc(F)cc1 (stereo not drawn) | -74.5%
O=c1[nH]c(=S)c2ncn(-c3ccccc3)c2[nH]1 | 11.7%
Cc1oc(-c2cccc(Cl)c2)nc1CN1CCCC(C(=O)NCc2ccco2)C1 (stereo not drawn) | -73%
Cc1ncc(CN2CCC(C(=O)Nc3cccc(-c4cscn4)c3)CC2)cn1 | -11.9%
O=C(CC(=O)Nc1ccc(Cl)cc1)N/N=C\c1cccc(F)c1 | 16.6%
COc1ccc(C(=O)N2CCN(c3nc(C4CC4)nc4sc(C)c(C)c34)CC2)cc1.Cl | -23.8%
CCC(C)(C)n1nnnc1C(c1cc2ccc(OC)cc2[nH]c1=O)N1CCN(C2CCCCC2)CC1 (stereo not drawn) | -59.6%
COC(=O)c1ccc(Oc2c(Cl)cccc2[N+](=O)[O-])cc1 | 3.65%
CC(C)(C)c1cc(NCCCn2ccnc2)n2ncc(-c3ccccc3)c2n1 | -18%
c1ccc2c(CNc3ccc(CNc4ncn[nH]4)cc3)cccc2c1 | 1.99%
Cc1ccc(NC2=NCCCS2)c(C)c1C | -11.5%
CCc1cc2c(CN3CCN(Cc4ccccc4)CC3)cc(=O)oc2cc1O | -35.5%
CCCCn1c2c(c(=N)c3c1CCC3)CCC2.I | -2.48%
COc1ccccc1C(=O)N(C1=NC(C)CS1)c1ccc(Cl)cc1 (stereo not drawn) | 7.94%
COc1ccc(-c2cc(C(=O)N(C)Cc3cccc(OC)c3OC)c3ccccc3n2)cc1OC | -28.8%
CC1CCN(C(c2cc3cc4c(cc3[nH]c2=O)OCO4)c2nnnn2CC2CCCO2)CC1 (stereo not drawn) | -3.99%
Cc1cccc(C)c1NC(=O)C(NC=O)c1ccccc1Cl (stereo not drawn) | 0.855%
CCCOC(=O)Nc1ccccc1C(N)=O | 4.61%
N=C1c2ccccc2CN1c1ncccn1 | -10.6%
CCOc1ccccc1CN1CCCC(CNS(=O)(=O)c2ccc(OC)cc2)C1 (stereo not drawn) | -63.7%
COc1ccc(CN2CCN(C(=O)Cn3nc(C(=O)O)c4ccccc4c3=O)CC2)cc1F | -37.4%
CCN(CC)CCNc1nc2c(c(=O)n(C)c(=O)n2C)n1C/C=C(/C)Cl | -58.9%
O=c1c2oc3ccccc3c2ncn1Cc1ccc(Cl)cc1 | 11.7%

SMILES | hERG current change (%, negative = inhibition) at 10uM
Cc1cc2c(cc1S(=O)(=O)Nc1c(C)cccc1C)n(C)c(=O)c(=O)n2C | -0.831%
CN1CCN(C(=O)/C(=C\c2ccc3c(c2)OCO3)NC(=O)c2cccs2)CC1 | -76.8%
CC(=O)c1ccc(N(C(=O)Cc2c[nH]c3ccccc23)C(C(=O)NC2CCCCC2)c2cccs2)cc1 (stereo not drawn) | 7.81%
O=C1C=C(c2ccc3[nH]ccc3c2)CCC1 | 16.3%
Cc1nn(CCCC(=O)O)c(C)c1[N+](=O)[O-] | 12.3%
COc1ccc(S(=O)(=O)N(C)c2ccc(C(=O)NCc3ccco3)cc2)cc1OC | -9.43%
CCCC(=O)Nc1ccc2oc(-c3ccncc3)nc2c1 | 5.92%
COc1cc(C(C)=O)ccc1OCCN1CCC(Cc2ccccc2)CC1.O=C(O)C(=O)O | -91%
Cc1ccc(S(=O)(=O)NCC(=O)NCC(=O)OC(C(=O)NC(N)=O)C(C)C)cc1C (stereo not drawn) | 8.86%
CCNC(=S)NNC(=O)c1nn(C)c(C)c1Cl | 19%
CCOc1cc(C)nc(N2CCN(C3CCCCC3)CC2)n1 | -67.5%
O=C(C1CCN(c2nnc(-n3cccc3)s2)CC1)N1CCOCC1 | -13.9%
CCOc1ccc(NC(=O)N2CCC(C(=O)c3ccc(F)cc3)CC2)cc1 | -20.8%
CC(C)(SC(=S)N1CCCCCC1)C(=O)O | 24.3%
CCOc1cc(/C=N/NS(=O)(=O)c2ccc(OC)cc2)ccc1OCCN1CCOCC1 | -53.8%
Cc1cccc(CN2C(=O)/C(=C\c3ccc(C(=O)NCCCN4CCN(C)CC4)cc3)Oc3ccccc32)c1 | -4.13%
Cn1c(Br)nc2c1c(=O)n(Cc1ccccc1)c(=O)n2C | -10.2%
Cc1cccn2c(=O)c3cc(C(=O)NC4CCCC4)n(C)c3nc12 | 1.13%
COc1ccc(/C=N/NC(=S)Nc2ccccc2)cc1COc1ccc(Br)cc1 | -1.6%
CCOC(=O)c1c(NC(=S)Nc2ccccc2)sc2c1CC(C)(C)SC2 | -3.74%
COc1cc(NC(=O)Cc2ccccc2)cc(OC)c1 | -4.79%
Cc1cccc(-c2nc(CN3CCCC(C(=O)NC4CCCCC4)C3)c(C)o2)c1 (stereo not drawn) | -60.4%
Clc1ccc(C[n+]2cc(-c3ccccc3)n3c2CCC3)cc1.[Cl-] | -33.5%
CC(=O)N1c2ccc(S(=O)(=O)N3CCCC(C(=O)NCc4ccc(Cl)cc4)C3)cc2CC1C (stereo not drawn) | -2.85%
CN1CCN(CC(=O)NN(Cc2ccccc2)c2ccccc2)CC1.O=C(O)C(=O)O | -14.2%
